Shown are actives, neighbours in structure and some others; about 1.6% of the full set was active somewhere.
KCNQ2 enhance: enhances the rat KCNQ2 potassium channel. B-score at 10 µM. O88943. 0.54% of 310,000 active. CHO-K1 KCNQ2, FluxOR thallium flux fluorescence; stronger effect = higher value. AID 2239;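 active = fluorescence ratio B-score at least 3 SD of library B-scores, with initial fluorescence B-score within 3 of them, cut at about 5.3 in these data; same plate scores as AID 2156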;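 note: B-score of peak minus minimum over baseline fluorescence ratio after K+ and Tl+ stimulus; positive B-score means potentiation of KCNQ2 with more thallium influx and brighter signal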
Target sequence (O88943 whole entry, looked up): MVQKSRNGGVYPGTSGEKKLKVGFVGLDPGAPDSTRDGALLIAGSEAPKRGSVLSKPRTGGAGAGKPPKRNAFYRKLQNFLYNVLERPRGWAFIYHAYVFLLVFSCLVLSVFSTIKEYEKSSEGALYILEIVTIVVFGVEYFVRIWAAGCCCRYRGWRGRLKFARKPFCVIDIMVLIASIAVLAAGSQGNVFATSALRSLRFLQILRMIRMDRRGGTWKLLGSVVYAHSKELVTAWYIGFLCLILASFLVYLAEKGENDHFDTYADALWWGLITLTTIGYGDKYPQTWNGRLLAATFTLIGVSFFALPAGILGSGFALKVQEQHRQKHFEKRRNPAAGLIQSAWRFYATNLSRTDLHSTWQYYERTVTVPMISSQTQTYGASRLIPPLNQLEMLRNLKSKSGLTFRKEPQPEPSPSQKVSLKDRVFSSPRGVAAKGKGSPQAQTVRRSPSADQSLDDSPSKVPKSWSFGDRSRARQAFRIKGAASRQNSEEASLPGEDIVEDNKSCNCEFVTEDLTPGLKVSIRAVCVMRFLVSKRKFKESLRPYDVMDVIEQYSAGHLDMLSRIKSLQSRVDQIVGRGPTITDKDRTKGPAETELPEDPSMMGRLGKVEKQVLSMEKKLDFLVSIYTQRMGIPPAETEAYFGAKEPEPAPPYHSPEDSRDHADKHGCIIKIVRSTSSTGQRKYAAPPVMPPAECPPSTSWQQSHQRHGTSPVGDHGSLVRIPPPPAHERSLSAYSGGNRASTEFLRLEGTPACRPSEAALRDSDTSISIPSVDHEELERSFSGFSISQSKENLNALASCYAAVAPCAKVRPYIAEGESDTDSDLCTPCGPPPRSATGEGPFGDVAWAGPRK
KCNQ2 block: KCNQ2 (rat) channel inhibition | CHO-K1 KCNQ2, FluxOR thallium flux, 20 min; stronger effect = lower value | B-score at 10 µM | 1.1% of 310,000 active | O88943;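 active = fluorescence ratio B-score at most minus 3 library SDs, with starting brightness B-score within 2 library SDs, cut at about -5.5 in these data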
The depositor's hits bear a star; i = inactive; . = not tested or not shown.

SMILES | KCNQ2 enhance | KCNQ2 block
O=C(Nc1ccccc1F)C1CCN(S(=O)(=O)c2cccnc2)CC1 | . | i
c1cncc(-c2nc(N3CCCCCC3)c3ccccc3n2)c1 | -7.41 | -7.41*
O=[N+]([O-])c1ccc(Cl)c(NC(=S)N2CCCC2)c1 | . | i
NC(CSCc1cccc(Br)c1)C(=O)O (centres undefined) | -5.95 | -5.95*
COc1ccc(CN(CC(O)COc2cccc3[nH]cc(C)c23)C(C)(C)C)cc1 (centres undefined) | -5.88 | -5.88*
CN(C)C(=O)Cn1cnc2c(cnn2-c2ccc(F)cc2)c1=O | . | i
COc1ccc(C(=O)Nc2ccc3c(c2)C(=O)N(C)C3=O)cc1OC | . | i
FC(F)(F)c1cccc(Oc2nc(-c3ccccc3)nnc2C(F)(F)F)c1 | . | i
COc1ccc2ccccc2c1CNC(C)c1ccccc1 (centres undefined) | 1.41 | i
COC(=O)[C@H](CC(C)C)NC(=O)Nc1ccc(S(N)(=O)=O)cc1 | 1.01 | i
CCCN(CC(=O)Nc1ccccc1C)C(=O)CC(NC(=O)c1ccccc1)c1ccccc1 (centres undefined) | . | i
CCN(CC)S(=O)(=O)c1cccc(-c2nnc(SC(C)C#N)n2Cc2ccccc2)c1 (centres undefined) | . | i
O=C(Nc1ccccc1-c1ccccc1)c1ccccc1Br | -6.3 | -6.3*
O=C(Cn1c(=O)n(Cc2ccc3c(c2)OCO3)c(=O)c2ccccc21)N1CCCc2ccccc21 | . | i
Cc1cccc(/C=N/NC(=O)c2ccccc2OCc2cccc(Br)c2)n1 | . | i
COc1ccccc1NC(=O)N(Cc1ccco1)Cc1cc2cc(C)cc(C)c2[nH]c1=O | -6 | -6*
CCC(CC)NC(=O)Nc1ccccc1C(F)(F)F | 1.32 | i
Cc1cc(C)c(S(=O)(=O)c2cccc(Br)c2C)c(=O)[nH]1 | 0.8 | i
O=C(CN(Cc1ccccc1)S(=O)(=O)c1ccc(F)cc1)NCc1cccnc1 | . | i
CCOc1ccccc1NC(=O)CCS(=O)(=O)c1ccc(Br)cc1 | . | i
CC(NC(=O)/C=C/c1ccccc1[N+](=O)[O-])C1CC2CCC1C2 (centres undefined) | -6.23 | -6.23*
CCN(CC(=O)Nc1ccccc1C(F)(F)F)C(=O)c1oc2ccc(OC)cc2c1C | -6.02 | -6.02*
Cc1ccc([N+](=O)[O-])cc1NC(=O)c1ccc(CSc2ccccc2)cc1 | 0.57 | i
Nc1nonc1-n1nnc(C(=O)N/N=C/c2ccc(OCc3ccccc3F)cc2)c1CNc1ccccc1 | 0.03 | i
Cc1ccccc1OC(=O)n1c(=S)oc2cc(Cl)ccc21 | 6.92* | i
SMILES | KCNQ2 enhance | KCNQ2 block
O=C1N=C(N2CCCCC2)SC1=C1CCCCC1 | 0.11 | i
OC(CNCCc1ccc(C(F)(F)F)cc1)COc1cccc2ccccc12 (centres undefined) | -7.1 | -7.1*
Cc1cc(/C=C(/C#N)c2cccc(F)c2)c(C)n1-c1cccnc1 | -8 | -8*
CC(C)N(C(=O)Cn1cc(S(=O)(=O)CC(=O)NCc2ccc(F)cc2)c2ccccc21)C(C)C | 0.69 | i
Cn1cnnc1SC1c2cccc3cccc(c23)C1NS(=O)(=O)c1ccccc1 (centres undefined) | . | i
O=C(CCNS(=O)(=O)c1cccc2nonc12)NC1CCCCC1 | 0.78 | i
COc1ccc(N2C(=O)CS/C2=N\C(=S)Nc2ccccc2)cc1 | . | i
CCOc1ccc(C2C(C(=O)c3ccco3)=C(O)C(=O)N2CCCn2ccnc2)cc1OC (centres undefined) | . | i
Cc1cc(=O)n2nc(N3CCCC(C(=O)NCc4cccc(Br)c4)C3)sc2n1 (centres undefined) | . | i
O=[N+]([O-])c1ccc(N2CCC(=NOCc3ccc(Cl)cc3)CC2)cc1 | -5.69 | -5.69*
Cc1cccc(/C=C2\Sc3ccc(C(=O)N4CCC(C)CC4)cc3N(C)C2=O)c1 | -6.52 | -6.52*
CCN1C(=O)[C@H]2[C@@H](c3ccc(-c4ccc(F)cc4)c(OC)c3)N[C@@](CC(C)C)(C(=O)OC)[C@H]2C1=O | . | i
CN(C)CCN(C(=O)c1ccc2c(c1)OCCO2)c1nc2ccc(Cl)cc2s1 | 0.29 | i
CCN(CC(=O)Nc1c(F)cccc1F)C(=O)CN(C)S(=O)(=O)c1ccc(F)cc1 | . | i
Cc1ccc(S(=O)(=O)N2CCCC(C(=O)NCCc3ccc(S(N)(=O)=O)cc3)C2)cc1 (centres undefined) | . | i
COc1cccc(C2CC(c3ccccc3Cl)n3nc(N)nc3N2)c1 (centres undefined) | 0.74 | i
CC(Sc1n[nH]c(N)n1)C(=O)Nc1cccc(S(=O)(=O)N2CCOCC2)c1 (centres undefined) | 0.76 | i
CCOC(=O)C1=NN(c2cccc(Cl)c2)C2=NC(C)=C(C(=O)OC)C(c3cccs3)N12 (centres undefined) | -5.69 | -5.69*
CSCCC(NC(=O)COc1ccccc1)C(=O)NC1CCC(C)CC1 (centres undefined) | . | i
CCn1c(NCc2cccc(OC)c2OC)nc2ccccc21 | -6.09 | -6.09*
Cn1c(=O)c2c(SCC(=O)Nc3nccs3)nc(C3CC3)nc2n(C)c1=O | 0.34 | i
CC(=O)c1ccc(NC(=O)COC(=O)c2ccccc2Sc2ccccc2C#N)cc1 | 0.6 | i
C=CCc1ccc(OCCn2nnc3ccccc32)c(OC)c1 | 1.86 | i
N#Cc1nc(COc2ccccc2)oc1N1CCN(c2cccc(Cl)c2)CC1 | -5.87 | -5.87*
O=C(Nc1nnc(-c2ccccc2)o1)c1cc(Cl)sc1Cl | 4.42 | i
SMILES | KCNQ2 enhance | KCNQ2 block
Cc1ccc(SCCNC(=S)Nc2ccc(C)cc2C)cc1 | 7.03* | i
CCn1c(SCC(=O)NC(=O)NCc2ccco2)nc2sc(C)c(C)c2c1=O | 5.96* | i
CC(C)(C)N(Cc1ccccc1)C(=O)c1cc2ccccc2o1 | -5.86 | -5.86*
Cc1nn(C)c(C(=O)N/N=C/c2ccccn2)c1[N+](=O)[O-] | 0.06 | i
O=S(=O)(Cc1ccccc1Cl)NCCc1ccccc1 | . | i
COc1cc(OC)cc(-c2cc3nc4c(c(N5CCN(c6ncccn6)CC5)n3n2)CCCC4)c1 | -6.2 | -6.2*
Cc1ccccc1OCc1nc2ccccc2c(=O)n1/N=C/c1cccc([N+](=O)[O-])c1 | -6.19 | -6.19*
COc1ccccc1OCC(=O)NCCSCc1ccccc1Cl | -6.19 | -6.19*
COCCC(=O)N1CCCC(C(=O)c2ccc(C(F)(F)F)cc2)C1 (centres undefined) | 6.77* | i
O=[N+]([O-])c1ccccc1S(=O)(=O)Nc1ccc2c(c1)OCCO2 | . | i
CC(=O)N(c1ccccc1C)C1CCCC1 | 0.01 | i
Cn1c(SCC(=O)Nc2nccs2)nnc1-c1ccco1 | . | i
O=c1ccc2cc3c([nH]c4ccc(Br)cc43)oc-2c1O | 9.65* | i
COc1ccccc1NCC(O)Cn1c2ccccc2c2ccccc21 (centres undefined) | 0.4 | i
COc1cccc(C(=O)NC(C)c2ccc(-c3ccccc3)cc2)c1OC (centres undefined) | -5.96 | -5.96*
Cc1ccc(C(=O)c2ccc([N+](=O)[O-])cc2)cc1C | 5.57* | i
O=[N+]([O-])c1cc(C(F)(F)F)ccc1Sc1ccc2ccccc2n1 | . | i
O=C(CSc1nc2ccccc2c(=O)n1CCCN1CCOCC1)NC12CC3CC(CC(C3)C1)C2 | . | i
CCOC(=O)c1cnn(-c2ccccc2)c1-n1cccc1C(=O)C(=O)N(CC)CC | 0.3 | i

Source: PubChem BioAssay
